UHRF1 binding = blocks human UHRF1 binding to methylated DNA | UHRF1 binding to methylated oligo, TR-FRET | inhibition, % at 4.4 µM | AID 687016 | Q96T88 | actives 0.75% (n = 370,000); in the data active means inhibition above about 21%;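 further: UHRF1 SRA domain binding a hemimethylated CpG hairpin DNA probe; 0% = median of test compound wells and 100% = reference inhibitor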
PRMT1 FP inh = blocks human protein arginine methyltransferase 1 | Q99873 | recombinant PRMT1, activity-based probe fluorescence polarization | inhibition, % at 2.79 µM | actives 1.3% (n = 370,000) | AID 652257;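 active means inhibition above about 21% made by adding two undisclosed values, limit read from the data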
Target sequence (Q99873 whole entry, looked up): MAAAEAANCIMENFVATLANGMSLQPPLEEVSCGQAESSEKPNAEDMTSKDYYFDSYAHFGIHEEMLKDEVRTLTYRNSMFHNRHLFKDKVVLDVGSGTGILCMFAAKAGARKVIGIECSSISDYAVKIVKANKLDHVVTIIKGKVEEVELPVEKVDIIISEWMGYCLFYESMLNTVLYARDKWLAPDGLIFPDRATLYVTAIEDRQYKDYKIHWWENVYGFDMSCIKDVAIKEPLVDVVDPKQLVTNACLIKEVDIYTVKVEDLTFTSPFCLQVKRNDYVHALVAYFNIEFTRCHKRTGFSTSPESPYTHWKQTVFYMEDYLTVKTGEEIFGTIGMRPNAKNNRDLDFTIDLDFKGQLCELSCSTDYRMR
MBD2 inh = blocks human MBD2 binding to methylated DNA; Q9UBB5; TR-FRET, MBD2 binding to methylated oligonucleotide; inhibition, % at 4.4 µM; actives 0.31% (n = 370,000); in the data active means inhibition above about 13%
ABHD5 PLIN5 PPI = blocks binding of human ABHD5 to perilipin-5 | Q00G26+Q8WTS1 | Split G. princeps luciferase complementation, luminescence, 4 h | inhibition, % at 4 µM | actives 0.78% (n = 360,000) | AID 602281;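 active means inhibition above the mean inhibition across every tested compound plus 3 SD, cut at about 22% in these data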;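 further: 0% = DMSO only wells and the 100% control is not disclosed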
LEDGF integ inh = blocks HIV-1 LEDGF/p75-dependent DNA integration. inhibition, % at 3.7 µM. TR-FRET IN-LEDGF/p75 DNA integration, Eu/Cy5. AID 743269. actives 0.64% (n = 370,000);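 active means inhibition above the screen-wide mean plus 3 SD, cut at about 13% in these data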;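 further: signal is the Cy5 over europium emission ratio at 671 and 618 nm; 0% = plate median of compound wells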
rCAG RNA binder = binds r(CAG) RNA repeats; inhibition, % at 3 µM; r(CAG) RNA repeat, TO-PRO-1 dye displacement fluorescence; AID 651821; actives 1.3% (n = 370,000);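 active means inhibition above the plate cutoff, the mean of all test compounds on that plate plus 3 SD, cut at about 35% in these data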;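 further: 0% = DMSO alone and 100% = 100 µM mitoxantrone as full dye displacement; higher means more dye released from RNA so lower well fluorescence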
* hit, by the source's call; . = not tested or not shown. Sampled rows, rich in hits. Any-hit rate of the full collection: about 4.1%.

SMILES	UHRF1 binding	PRMT1 FP inh	MBD2 inh	ABHD5 PLIN5 PPI	LEDGF integ inh	rCAG RNA binder
Cc1ccc(C(c2c(O)nc3n(c2=O)CCS3)c2c(O)nc3n(c2=O)CCS3)cc1	0	11	-5	13	2	9
S=C(Nc1cc(Cl)cc(Cl)c1)NC(c1ccccc1)c1ccccc1	0	-5	-1	.	-1	.
COc1cccc(NC(=O)CN(C)C(=O)CNC(=O)c2sc3ccccc3c2Cl)c1	21*	-3	8	-7	5	3
CCOc1ccc(C(=O)CC(C(=O)O)N2CCCCC2)cc1 (configuration not stated)	.	.	.	85*	.	.
COc1cc(/C=N/NC(=O)c2ccc(NS(=O)(=O)c3cccs3)cc2)cc(OC)c1O	0	-3	0	-1	6	8
CCCCCCCC(=O)Nc1cc(C(=O)NCCC)ccc1N1CCC2(CC1)CC(c1ccccc1)=NO2	21*	2	12	1	6	8
CCCCN1CCN(C2=Nc3ccccc3Sc3ccccc32)CC1	-4	-5	-3	.	2	0
C=CCN1C(=O)/C(=C2/Sc3ccccc3N2CCCS(=O)(=O)O)SC1=S	2	15	-3	9	-5	85*
Cc1ccc(OC(=O)N(C)C[C@H]2OCc3cn(nn3)CCCC(=O)N([C@@H](C)CO)C[C@@H]2C)cc1	1	5	3	.	-3	0
CCNc1ccccc(C(=O)/C=C/c2ccc3c(c2)OCO3)c1=O	-4	26*	1	21	9	34
Cc1ccc(-n2c(SCc3nc4ccccc4[nH]3)nnc2-c2ccccn2)cc1	1	-3	-1	.	-1	4
Cc1ccc(-c2n[nH]c(=S)n2/N=C/C=C/c2ccccc2[N+](=O)[O-])cc1	0	2	-5	-1	0	40*
O=C1[C@@H](Oc2ccccc2)[C@@H](c2ccccc2)N1c1ccccc1	22*	1	11	-8	1	2
COc1ccc(N2CCN(C(=O)CN(c3ccc(OC)cc3)S(=O)(=O)c3ccccc3)CC2)cc1	31*	4	8	0	6	27
COc1ccc(OCc2nnc(SCC(=O)N(C)Cc3ccccc3)n2N)cc1	4	21*	3	1	0	-5
COC(=O)CN1CCN(C(=O)c2csc(-c3ccccc3)n2)CC1	0	1	0	.	3	3
O=C1C2CC=C(Cl)CC2C(=O)N1CCc1c[nH]c2ccccc12 (configuration not stated)	-2	1	2	-6	-1	4
CC(=O)Nc1nc(-c2ccc([N+](=O)[O-])cc2)cs1	2	6	2	2	-4	5
Cc1nc2c(C(=O)NCc3ccc(F)cc3)c[nH]n2c(=O)c1Cl	0	3	2	0	4	46*
Cc1cccc(OCCCn2c(=O)oc3ccc(C)cc32)c1	25*	-7	11	-7	12	-5
CN1CCN(CC(=O)Nc2ccc(S(=O)(=O)N(C)C)cc2)CC1	22*	3	10	-10	8	0
CCOC(=O)C1=CCN(S(=O)(=O)c2ccccc2Cl)C1c1ccc(Cl)cc1 (configuration not stated)	1	3	2	.	-5	0
Nc1nc(C(=O)N2CCOCC2)nn1S(=O)(=O)c1ccc(Cl)cc1	1	-2	-3	0	-3	1
Cc1nn(-c2ccccc2)c2sc(C(=O)NCC3CCCO3)cc12 (configuration not stated)	-2	2	-2	.	-3	1
COC(=O)[C@]1(CNC(=O)c2cc(F)ccc2F)CC(=O)N(C)[C@@H]1c1ccccc1	-1	-7	-3	.	0	0
SMILES	UHRF1 binding	PRMT1 FP inh	MBD2 inh	ABHD5 PLIN5 PPI	LEDGF integ inh	rCAG RNA binder
COc1ccc(-c2nc3ccc(Cl)cn3c2Cc2ccccc2C(F)(F)F)cc1OC	1	-3	2	3	8	42*
FC(F)(F)c1ccccc1Cc1c(C2CCCCC2)nc2c3ccccc3ccn12	22*	-6	3	-5	3	3
CCCCCCCCN1C(=O)[C@@H](CC(=O)N2CCCC2)C[C@@]2(C(=O)OC)C1=C[C@H](C(C)(C)C)O[C@@H]2C	2	5	0	.	-4	3
Cc1ccc(C(=O)Nc2nnc(S(=O)(=O)Nc3ccccc3C)s2)cc1C	18	5	3	-5	1	45*
CC(=O)c1ccc(S(=O)(=O)Nc2cccc(-n3cnnn3)c2)cc1	40*	1	4	3	2	18
CC(CCN1CCC(CN2C(=S)NCC2Cc2ccccc2)CC1)c1ccccc1 (configuration not stated)	21*	2	11	3	3	-2
C/C(=N\NC(=O)CSCc1ccc([N+](=O)[O-])cc1)c1ccccc1O	3	-1	1	-6	-2	22
Cc1cc(C(=O)O[C@H]2CCC[C@@]3(C(=O)N(Cc4ccccc4)c4ccccc43)[C@H]2NC(=O)CCc2ccccc2)no1	1	-4	-6	.	-2	5
CCCCc1c(-c2ccccc2OC)ncn1Cc1ccccc1C	-5	5	2	.	3	-2
COC(=O)/C(C#N)=C/c1ccc(-c2ccc(S(N)(=O)=O)cc2)o1	0	-3	1	3	-4	12
C[n+]1c2n(c3ccccc31)N=C(c1ccc(-c3ccccc3)cc1)CS2	-46	5	1	12	1	11
O=C(NCc1cccc(Cl)c1)O[C@H]1CC[C@@]23CCCN2C(=O)CCC[C@H]3C1	0	-2	-6	.	0	.
O=[N+]([O-])c1c(NCCCO)cc(Sc2nc3ccccc3s2)c2nonc12	.	.	.	58*	.	.
Cc1ccc(Cl)cc1NC(=S)N(Cc1ccccc1)Cc1cccnc1	25*	4	9	8	-7	1
N#C/C(=C\c1ccc(-c2ccccc2[N+](=O)[O-])o1)C(=O)Nc1nc(-c2cccs2)cs1	-2	0	-4	-9	3	50*
CCOC(=O)c1cccc(NC(=S)NC(=O)c2cccnc2)c1	6	22*	9	4	1	-6
Cc1ccc(OCC(=O)NNC(=O)c2cccnc2)cc1	27*	0	8	0	4	0
CCOc1ccc(C(=O)CC(C(=O)O)N2CCN(Cc3ccccc3)CC2)cc1 (configuration not stated)	.	.	.	95*	.	.
COc1ccc(-c2noc(CNC(=O)Nc3ccc(F)cc3)n2)cc1	65*	3	4	3	-3	5
Cc1cc(O)c(C=O)c2c1C(=O)Oc1c(CO)c(O)c3c(c1O2)C(O)OC3=O (configuration not stated)	.	.	.	73*	.	.

Screening data as filed in PubChem.
